CapD inh – CapD enzyme inhibition. actives 0.23% (n = 140,000). purified CapD enzyme, fluorescence intensity read-out; hits give low values. AID 492967. z-score (concentration not given with the values); in the data active = z-score mostly below about -2.9, no sharp cut-off; inactive = mostly above about -1.9
An asterisk follows results filed as active; i = inactive. Shown is part of a subset that was picked to be rich in hits.

SMILES	CapD inh
CN1CCc2c(sc(-n3cccc3)c2CNC(=O)NCc2ccccc2)C1	-0.6
N#Cc1c(N)n(CCN)c2nc3ccccc3nc12	-0.7
COC(=O)c1sc(NC(=O)C2c3ccccc3Oc3ccccc32)nc1C	0.08
CCOC(=O)CC1=C(C(=O)OCC)C(c2c(Cl)cccc2Cl)C(C#N)=C(N)O1 (stereo not drawn)	-0.87
COc1ccc(C(=O)N/N=C/c2cc3ccccc3o2)cc1OC	3.2
O=c1oc(-c2ccco2)ns1	-8.5*
Cc1cc2ncn(CCc3ccccc3)c2cc1C	-0.7
O=c1oc(-c2c(Cl)cccc2Cl)ns1	0.15
CC(C)(C)Sc1ccccc1CN1CCN(C(=O)OCc2ccc(F)cc2)CC1	-0.09
COC(=O)C(CC(C)C)NC(=O)c1ccc2c(c1)OCO2 (stereo not drawn)	-0.29
CCc1ccc(/C=C2\C(=N)N3N=C(N4CCCC4)SC3=NC2=O)cc1	0.55
Cc1ncc([N+](=O)[O-])n1CCOC(=O)N1CCc2c([nH]c3ccccc23)C1	0.73
O=C1OC/C(=C(/O)c2ccccc2)C1=O	-3.1
O=C(O)CSc1sc(=S)sc1SCC(=O)O	-5*
COc1cccc(OCC(=O)Nc2ccc(OC(C)=O)cc2C(=O)O)c1	-10*
C=CCSC1=NC2(CC(c3ccccc3)c3cc(Cl)c(O)cc3O2)CC(C)(C)N1 (stereo not drawn)	-0.29
O=C(C/C=N/OCc1cnc(Cl)s1)c1ccc(Br)cc1	-0.18
CCCCN(CCCC)CCC(=O)NN1S(=O)(=O)c2ccccc2S1(=O)=O	-2.5
CCC1=NN(C(=O)c2ccc(-c3ccccc3)cc2)C(O)(C(F)(F)F)C1 (stereo not drawn)	0.11
Cc1cc(C(=O)O)ccc1-c1ccc(/C=N/n2cnnc2)o1	3
COC(=O)c1cccc(N2C(=O)/C(=C\c3cccnc3)SC2=S)c1	-0.35
O=C(O)C1SCCN1C(=O)c1ccc(Cl)cc1 (stereo not drawn)	0.075
COc1ccc(-c2[nH]ncc2CN2CCC(O)(c3ccc(Cl)cc3)CC2)cc1	-0.2
COc1ccc(C2c3sc(=O)[nH]c3SC3C(=O)N(c4ccccc4)C(=O)C32)cc1 (stereo not drawn)	1
Cc1c(Cl)cccc1NC(=O)n1ncc2c(C)cccc21	0.34
SMILES	CapD inh
CCOC(=O)c1c[nH]c2ccccc2c1=O	-0.28
NC(=O)c1oc2ccccc2c1NC(=O)c1cccs1	0.76
Cc1ccn2cc(C(=O)O)nc2c1	6.1
N#C/C(=C\Nc1ccc(Br)cc1)c1nc(-c2ccccc2)cs1	-0.33
O=C(O)c1c(F)cccc1I	-2.9*
N#C/C(=C\C=C\c1ccco1)C(N)=S	-12*
COc1ccc(C2C(C(=O)/C=C/c3ccccc3)=C(O)C(=O)N2CCO)cc1 (stereo not drawn)	-3.9*
O=C(O)c1ccc(-n2c(-c3ccccc3)cc3c2CCCC3)cc1	-0.13
CN1C(=O)NC(=O)/C(=C\C=C\c2ccco2)C1=O	-0.49
Cc1noc(C)c1S(=O)(=O)N(CCC#N)Cc1ccccc1	-0.2
O=C1Nc2ccc(Br)cc2C1=Nc1ccc(Cl)cc1	0.5
CN(C)/C=C/C(=N)SCc1c(F)cccc1Cl	-3.8*
CCOC(=O)c1[nH]c(=O)[nH]c1COC(=O)CNC(=O)c1ccccc1	-6.1*
O=C1C(c2ccccc2)C(c2cccnc2)NC(c2cccnc2)C1c1ccccc1 (stereo not drawn)	0.18
CCCN1CCC(N(C(=O)c2ccc(NC(=O)c3cc(Cl)nc(Cl)c3)cc2)C2CC2)CC1	-0.53
O=C(NCCCN1CCC(Cc2ccccc2)CC1)c1nnc(-c2cccc(Cl)c2)o1	0.14
CN(C)c1ccnc(Nc2ccc(I)cc2)c1C#N	-0.41
Cc1ccc(C)n1-c1cc(Cl)ccc1C(=O)O	-5.5*
N#Cc1ccc(-c2csc(NC(=O)C3CCCCC3)n2)cc1	i
COc1cccc(-c2cc(C(F)(F)F)nc(-n3cccn3)n2)c1	-3.4*
Cc1ccc(C)n1NC(=O)c1ccco1	0.055
Cc1ccccc1NC(=O)c1sc(N)c(C(N)=O)c1C	1.2
C[N+]12CCCCC1C(COc1ccccc1Br)CCC2 (stereo not drawn)	0.095
CCOC(=O)c1coc2c(F)c(F)c(F)cc2c1=O	-12*
C=CCN1C(=O)NC(=O)/C(=C/C=C/c2ccccc2)C1=O	-0.42
SMILES	CapD inh
ONc1nc2ccccc2nc1NO	-1.1
O=C(Nc1ccccc1C(=O)NN1S(=O)(=O)c2ccccc2S1(=O)=O)c1ccccc1Cl	0.09
O=C(N(/N=C/c1ccccc1)c1ccccc1)C(O)(c1ccc(Cl)cc1)c1ccc(Cl)cc1	-0.19
CC(C)(C)n1cnc2cc(NCc3ccccc3O)ccc21	36
O=c1cc(O)c2sc(Nc3ccccc3)nc2[nH]1	0.055
N#Cc1ccc(S(=O)(=O)N2CCN(Cc3ccc4c(c3)OCO4)CC2)cc1	-0.58
CC(=S)/C=C1\Sc2ccccc2N1C	-5.3*
O=C(/C=C/c1ccco1)C1(O)CCCCC1	-5.6*
O=S(=O)(c1ccc(Cl)s1)N1CCN(Cc2ccc(Cl)cc2)CC1	0.42
CCN(CC)c1ccc(CNc2ccc3c(c2)ncn3C(C)(C)C)cc1	-4.6*
COc1cc(OC)nc(-c2cccc(NC(=O)c3ccc(-c4ccccc4)cc3)c2)n1	2.5
CC(C(=O)NCCC1=CCCCC1)n1ncn2cccc2c1=O (stereo not drawn)	-0.4
O=C(O)c1ccc(NC2OC(CO)C(O)C2O)cc1 (stereo not drawn)	-6.5*
O=C(O)/C=C\C(=O)Nc1ccccc1C(=O)O	5.8
COCc1cc(C)nc(SCC(=O)N(c2ccccc2)c2ccccc2)c1C#N	0.29
CN1CCC(N(C)C(=O)c2cc3ccccc3o2)CC1	0.97
O=C(O)c1ccc(C2Nc3ccccc3C3C=CCC32)cc1 (stereo not drawn)	-7.9*
CCCC(=O)N1c2ccccc2C(=C2SC(C(=O)OCC)=C(C(=O)OCC)S2)C(=S)C1(C)C	0.025
CCOC(=O)c1nnn(-c2nonc2N)c1CSc1nc2ccccc2[nH]1	1.2
N#CC1=C(SCC(N)=O)NC(=O)CC1c1ccccc1 (stereo not drawn)	0.1
CC(=O)Oc1ccc(C2Nc3ccc(C)cc3C3C=CCC32)c(OC(C)=O)c1 (stereo not drawn)	0.035
Cc1nc(-c2nnc(SCC(=O)c3ccccc3)o2)cs1	-0.06
Cc1cc(=O)oc(C)c1C(=O)NCc1c(F)cc(F)cc1F	-5.9*
Fc1ccc(Cn2c3ccc(Br)cc3c3nc4ccccc4nc32)cc1	0.25
Cc1oc(-c2ccccc2)cc1C(=O)/C=C/N(C)C	-0.065
SMILES	CapD inh
O=C(CSc1cn(Cc2ccccc2)c2ccccc12)N1CCCC1	0.055
CC(C)NC(=O)Cn1ncc2c1-c1ccccc1OC2	-0.46
O=[N+]([O-])c1ccc(S(=O)(=O)Nc2cccc(-c3cn4ccccc4n3)c2)cc1	-0.12
O=C1CN(c2cc(Cl)cc(Cl)c2)C(=O)CN1/N=C/c1cccnc1	-0.81
Cc1ccc(C(=O)CSc2nnc(-c3ccc(C(F)(F)F)cc3)o2)cc1	-0.06
CCNC(=O)On1ccc2ccc(S(C)(=O)=O)cc21	-0.035
CC(=O)Nc1ncnc2sc3c(c12)CCCC3	-8.8*
COc1cc(=O)n(C)c2c(OC(C)=O)cccc12	1.1
CC[n+]1c(/C=C/Nc2ccccc2)sc2ccccc21	-4.9*
COC(=O)C1C(=O)C2=C(CC1C)Nc1ccccc1NC2c1c[nH]c2ccccc12 (stereo not drawn)	-2.5
N=C1/C(=C\c2ccc(-c3cccc(C(=O)O)c3)o2)C(=O)N=C2SC(N3CCCCC3)=NN12	-3.8*
CCOC(=O)C1=C(C)N=c2s/c(=C\c3cccc(OCC(=O)O)c3)c(=O)n2C1c1ccc(F)cc1 (stereo not drawn)	-0.13
COC(=O)c1cccc(Nc2nc(C)cc(C)n2)c1	4.5
CC(=O)Oc1ccc(C2Nc3ccc(C(C)=O)cc3C3C=CCC32)c(OC(C)=O)c1 (stereo not drawn)	1.3
O=C(Nc1ccccc1Cl)/C(=C\c1ccc2c(c1)OCO2)NC(=O)c1ccccc1Br	1.2
CC1=C(C(=O)Nc2ccccn2)C(c2ccc(Cl)cc2)n2nnnc2N1 (stereo not drawn)	12
